Rows were chosen to be rich in hits. Some 7.4% of all compounds tested hit in one or more screens of this group.
CRE-bla Fsk = modulators of forskolin-stimulated CRE signaling in CHO cells; CHO CRE-bla reporter (cAMP response element driving beta-lactamase), forskolin EC10, beta-lactamase ratio; Potency, µM (titrated, usually from 38.2 µM), most hits filed as activators; actives 2.5% (n = 71,000); AID 662; active means well fitted activation curve with a large enough effect in the signal ratio, with a control signal flat, not every such curve was filed as active; inconclusive means small, poorly fitted or top-dose-only effect, or effect the other way, or a change in a side signal; the % refers to the signal ratio
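Forskolin analogue NKH 477 at EC10 stimulated CRE-driven beta-lactamase in CHO cells alongside compound dilution series. Beta-lactamase was measured with CCF4, excitation 405 nm, emission ratio 460/530 nm.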
Tau fil binding = binders of human tau filaments; recombinant tau filaments, thioflavin S fluorescence, 15 h; filaments grown with octadecylsulfate alongside compound; actives 2% (n = 71,000); P10636; Potency, µM (series often up to 57.1 µM); AID 596;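 further: actives lower thioflavin S fluorescence by blocking filaments or displacing dye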
Target sequence (P10636 whole entry, looked up): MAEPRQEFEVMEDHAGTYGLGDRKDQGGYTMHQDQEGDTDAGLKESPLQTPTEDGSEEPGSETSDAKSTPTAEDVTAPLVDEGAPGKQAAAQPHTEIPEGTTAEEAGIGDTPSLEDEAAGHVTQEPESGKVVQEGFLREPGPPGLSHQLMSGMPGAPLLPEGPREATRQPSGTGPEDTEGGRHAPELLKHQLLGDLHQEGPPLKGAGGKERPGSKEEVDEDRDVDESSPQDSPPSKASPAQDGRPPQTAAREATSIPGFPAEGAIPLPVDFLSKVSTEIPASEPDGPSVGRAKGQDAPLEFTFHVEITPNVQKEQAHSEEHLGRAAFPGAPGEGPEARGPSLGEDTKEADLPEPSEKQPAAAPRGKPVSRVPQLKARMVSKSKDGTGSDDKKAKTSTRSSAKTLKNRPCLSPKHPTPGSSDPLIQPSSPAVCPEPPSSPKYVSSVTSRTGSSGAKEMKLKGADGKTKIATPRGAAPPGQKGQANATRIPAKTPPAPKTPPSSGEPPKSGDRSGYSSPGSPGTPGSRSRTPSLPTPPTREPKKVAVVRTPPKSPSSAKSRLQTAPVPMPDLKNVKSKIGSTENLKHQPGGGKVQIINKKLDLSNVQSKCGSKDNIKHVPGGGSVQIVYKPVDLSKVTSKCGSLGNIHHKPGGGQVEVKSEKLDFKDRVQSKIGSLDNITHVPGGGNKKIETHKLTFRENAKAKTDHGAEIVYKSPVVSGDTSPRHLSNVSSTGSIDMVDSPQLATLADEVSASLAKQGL
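Tau 2 uM in ThS buffer dispensed; compound added; 60 uM ODS added (finals 1 uM tau, 30 uM ODS); 15 h 37 C; fluor ex450/em510.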
ERK AVP inh = blocks ERK signaling stimulated by vasopressin | HEK293-V1b, vasopressin-stimulated pERK AlphaScreen | Potency, µM (series often up to 57.5 µM), most hits filed as inhibitors | actives 0.99% (n = 72,000); further: nearly all actives have a fitted effect of over 55% in size
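HEK293 cells stably expressing V1b receptor, preincubated 30 min at 37 °C with compound, then stimulated 5 min with 25 nM vasopressin. Phospho-ERK by AlphaScreen SureFire after 5 h RT; normalized to DMSO and vasopressin; AC50 by Hill fit.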
TSHR ag = agonists of human thyroid stimulating hormone receptor; HEK293-CNG-TSHR cells (CNG channel as cAMP sensor), membrane potential dye, cAMP; P16473; actives 0.48% (n = 73,000); Potency, µM (titrated, usually from 57.1 µM), hits mostly activators; AID 926; active means well fitted activation curve with a large enough effect in the main read-out, with a control signal flat, not every such curve was filed as active; inconclusive means small, poorly fitted or top-dose-only effect, or a change in a side signal; inactive means no such curve, though single readings can be large or run the other way; reference of the percent scale not stated here;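 further: the control signal comes from parental cells without the receptor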
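HEK 293 cells stably expressing TSHR and a modified CNG channel, with CNG-only parental cells as counterscreen, were preloaded 60 min at room temperature with membrane potential dye containing 100 uM RO 20-1724. Compound exposure was 30 min, and depolarization was read as fluorescence at 590 nm.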
HEK293 cAMP ctrl = raises cAMP in parental HEK293 cells, TSHR agonist counter-screen; Potency, µM (top dose mostly 57.1 µM), hits mostly activators; AID 938; actives 2.5% (n = 73,000); parental HEK293 CNG cAMP sensor, membrane potential fluorescence; further: nearly all actives have a fitted effect of over 55% in size
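Counterscreen for endogenous-receptor signalling: CNG-channel HEK 293 cells report cAMP rise by membrane depolarization. After 60 min dye equilibration with 100 uM RO 20-1724, compounds incubated 30 min before bottom-read fluorescence at 590 nm.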
Numbers stand for hits; 0 = inactive; ? = inconclusive; - = not tested or not shown; [ ] = dose if it differs, or a comment. Unless noted, the call rests on the fitted dose curve; in most records, active means well fitted curve in the direction sought with a large enough effect; inconclusive means small, poorly fitted or top-dose-only effect, or another doubt; inactive means no such curve, though single readings can be large; an effect the other way counts as inactive or inconclusive.

SMILES	CRE-bla Fsk	Tau fil binding	ERK AVP inh	TSHR ag	HEK293 cAMP ctrl
CCOC(=O)c1[nH]c2ccc(OC)cc2c1NC(=O)c1nonc1C	4µM	0	0	?	?
CCCn1c(-c2ccc(F)cc2)nc2c(NC(C)CCCN(CC)CC)nc(C)nc21 (configuration not stated)	0	?	0	?	?
N[C@H](Cc1ccc(O)c(I)c1)C(=O)O	0	0	-	0	0
CCCCCCCCCCCCCCCC(=O)OC(CO)CO	-	-	0	0	0
N#C/C(=C\C1CC=CCC1)c1nc2ccccc2[nH]1 (configuration not stated)	0	0	0	?	?
c1ccc(Nc2cc(Nc3ccccc3)[nH]n2)cc1	?	20µM	0	?	0
O=Cc1cccc(Br)c1	0	0	0	0	0
O=C(Nc1ccc2c(c1)OCO2)C1CCN(S(=O)(=O)c2cccs2)CC1	3.16µM	12.6µM	?	0	0
O=C(OCc1c(Cl)nc2sccn12)c1cc2c(s1)CCCC2	?	0	0	?	13µM
CCOC(=O)c1c(NC(=O)CSc2nnc(C)s2)sc2c1CCN(C)C2	?	0	0	0	0
COc1ccc(-c2nn(C)c(=O)c3ccccc23)cc1CNC(=O)c1ccco1	?	0	?	0	0
N#C[C@H](C(=O)O)C(c1c(Cl)cccc1Cl)[C@H](C#N)C(=O)O	0[7.6 µM]	0[11.4 µM]	0[11.5 µM]	0[11.4 µM]	0[11.4 µM]
O=C(c1cnn2c(C(F)(F)F)cc(-c3ccc4c(c3)OCO4)nc12)N1CCCCC1	0	0	0	?	20µM
O=C1OCC2=C1C(c1ccc3c(c1)OCO3)Sc1ccccc1N2 (configuration not stated)	0	0	20µM	0	0
CN1CCc2c(sc3c2C(=O)NC(c2cccs2)N3)C1 (configuration not stated)	13µM	0	0	0	0
O[C@@H](c1cc([C@@]23C[C@H]4CC[C@@H]2C[C@H](C4)C3)nc2c(Cl)cc(Cl)cc12)[C@@H]1CCCCN1	0[7.6 µM]	0[11.4 µM]	0[11.5 µM]	0[11.4 µM]	0[11.4 µM]
COc1ccccc1CNc1cc(-c2c(C)noc2C)ncn1	?	0	0	?	?
COc1ccc(OCc2nn3c(-c4ccccn4)nnc3s2)cc1	0	0	0	0	0
Fc1ccc(Cn2nnnc2CN2CCN(C3CCCC3)CC2)cc1	0	0	0	?	?
COC(=O)NC(c1cccc(F)c1)[C@@]1(C(=O)OC)CCCC1=O (some centres not stated)	-	-	0[11.5 µM]	-	0[11.4 µM]
O=C(O)NCC1CCCCC1 (tested in a mixture with another compound)	0[7.6 µM]	0[11.4 µM]	0[11.5 µM]	0[11.4 µM]	0[11.4 µM]
Nc1ccn([C@@H]2O[C@H](COC(=O)C34CC5CC(CC(C5)C3)C4)[C@@H](O)[C@@H]2O)c(=O)n1	0[7.6 µM]	0[11.4 µM]	0[11.5 µM]	0[11.4 µM]	0[11.4 µM]
O=C(O)CCC(=O)Nc1ccc2ccccc2c1	?	0[11.4 µM]	0[11.5 µM]	0[11.4 µM]	0[11.4 µM]
COc1ccc(-c2nc3cnc(N4CCOCC4)nc3n(C3CC3)c2=O)cc1	1.3µM	0	0	?	?
O=C(OCc1cc(=O)n2c(n1)sc1ccccc12)c1ccc2c(=O)n3c(nc2c1)CCC3	?	6.3µM	0	0	0
SMILES	CRE-bla Fsk	Tau fil binding	ERK AVP inh	TSHR ag	HEK293 cAMP ctrl
C=C1C[C@@]23C[C@@]1(O)CC[C@@H]2[C@]12C=C[C@@H](O)[C@](C)(C(=O)O1)[C@@H]2[C@@H]3C(=O)O	-	-	0	-	-
COC(=O)c1ccccc1NC(=O)CNc1cc(Cl)ccc1N1CCOCC1	0	16µM	0	?	?
O=C(CSc1nncs1)NCc1ccc2c(c1)OCO2	0	0	0	0	0
COc1ccc(-c2cnc(SCC(=O)Nc3ccc4c(c3)OCO4)n2Cc2ccco2)cc1	0	0	0	?	?
O=c1c(-c2ccc(Cl)cc2)nc2cnc(N3CCOCC3)nc2n1C[C@H]1CCCO1	0.79µM	0	0	0	0
O=c1c2ccccc2nc(SCc2cn3ccsc3n2)n1-c1ccccc1	1.26µM	0	0	?	?
COc1cc2c(=O)n(Cc3ccco3)c(=O)n(CC(=O)c3cccc(Br)c3)c2cc1OC	4µM	0	0	0[11.4 µM]	0
CCC(C)Sc1nc2c(cnn2-c2ccc(C)cc2)c(=O)[nH]1 (configuration not stated)	1.6µM	0	-	0[11.4 µM]	0
c1ccc2cc(NCNc3ccc4ccccc4c3)ccc2c1	0[7.6 µM]	2.5µM	0[11.5 µM]	0[11.4 µM]	0[11.4 µM]
CCCn1c(=O)c2ccccc2n2c(SCN3C(=O)c4ccccc4C3=O)nnc12	0	0	0	0	0
CCCn1c(=O)[nH]c2nc(-c3ccc(S(=O)(=O)O)cc3)[nH]c2c1=O	?	?	0	-	0
O=C(c1ccco1)N1CCN(c2ncnc3c(-c4ccccc4)nsc23)CC1	0	0	25.1µM	0	0
CCCCC(CC)COC(=O)COc1ccc(Cl)cc1Cl (configuration not stated)	0	0	0	0	0
Cc1oc(/N=C/c2ccccc2O)c(C#N)c1C	0	0	0	0	0
CCCCCCCC1=CC2=CC(=O)C(C)(O)C(=O)C2=CN1CCCC (configuration not stated)	-	-	0[11.5 µM]	0[11.4 µM]	0[11.4 µM]
C=C(C)C1CC=C(C)C(OC(C)=O)C1 (configuration not stated)	0	0	0	?	0
Cn1c(C(=O)NCc2cccnc2)cc2sc(Cl)cc21	-	-	-	?	25.1µM
O=C(CSc1nnc(-c2ccccc2)o1)Nc1ccccc1F	0	0	0	0	0
COc1ccccc1-c1cc(C(=O)Nc2cc(C)n(Cc3ccc(Cl)cc3)n2)no1	0	0	0	?	3.2µM
COCCn1c(=O)c(-c2cccc(C#N)c2)nc2cnc(N3CCOCC3)nc21	?	0	0	0	0
COc1ccc(OC)c(C(c2nnnn2CCC(C)C)N2CCN(C(=O)c3ccco3)CC2)c1 (configuration not stated)	0	0	0	?	16µM
[N-]=[N+]=NC[C@@H]1O[C@@H](n2cnc3c(N)ncnc32)[C@@H]2O[C@@H]21	0[7.6 µM]	0[11.4 µM]	0[11.5 µM]	0[11.4 µM]	0[11.4 µM]
CCOc1ccc2c(O)csc2c1	0	0	0	0	0
CCCCNC(=O)C(C#N)c1nc2ccccc2nc1N1CCCC1 (configuration not stated)	?	0	0	0	0
COC(=O)C1=C(N)OC2=C(C(=O)CC(C)(C)C2)C1c1cccs1 (configuration not stated)	0[7.6 µM]	0[11.4 µM]	0	?	3.2µM
Cc1cc(N2CCN(C(=O)c3ccco3)CC2)n2nc(-c3cccc(Cl)c3)cc2n1	?	0	25µM	?	?
Cc1cccc(N2CCN(C(=O)C3CCN(S(=O)(=O)c4cccc5nsnc45)CC3)CC2C)c1 (configuration not stated)	?	25µM	0	0	0
COc1cccc(-c2nnc(SCC(=O)N(C(C)C)C(C)C)o2)c1	0	0	0	?	16µM

Source: PubChem BioAssay
